Assay outcomes (PubChem)
Most compounds without a hit are left out; they make up all but 28% or so of the library.
CYP2C19 activ = increases human CYP2C19 enzyme activity | 96,000 tested, under 10 active | P33261 | activation factor at 5 µM | recombinant CYP2C19, luciferin-H EGE luminescence; active compounds read high; 0 = fully inhibited enzyme, 1 = untreated enzyme;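 active = activation factor of at least 2 at 5 µM in the primary screen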
CYP2C9 inhib = blocks human cytochrome P450 2C9. CYP2C9 Supersomes, luciferin-H conversion, luminescence. P11712. 96,000 tested, 20% active. inhibition, % at 5 µM. AID 777;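 active = blocking of liver enzyme CYP2C9 beyond about 50% at 5 µM, limit read from the data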
Target sequence (P11712 whole entry, looked up): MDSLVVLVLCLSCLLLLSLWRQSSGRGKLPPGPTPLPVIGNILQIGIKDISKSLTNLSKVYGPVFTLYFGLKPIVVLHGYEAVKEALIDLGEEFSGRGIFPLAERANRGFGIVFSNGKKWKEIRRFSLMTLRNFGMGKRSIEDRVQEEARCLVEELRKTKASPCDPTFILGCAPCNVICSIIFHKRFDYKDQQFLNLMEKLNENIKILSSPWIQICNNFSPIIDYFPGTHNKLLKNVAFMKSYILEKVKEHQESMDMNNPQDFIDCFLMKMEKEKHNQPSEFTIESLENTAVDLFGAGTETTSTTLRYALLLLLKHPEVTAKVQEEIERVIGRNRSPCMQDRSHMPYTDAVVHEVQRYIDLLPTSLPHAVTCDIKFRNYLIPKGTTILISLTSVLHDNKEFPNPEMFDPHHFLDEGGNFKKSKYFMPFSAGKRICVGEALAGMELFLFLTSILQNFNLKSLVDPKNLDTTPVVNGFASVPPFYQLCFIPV
Plk1 PBD FP = Plk1 (human) PBD binding inhibition | P53350 | Plk1 PBD phosphopeptide binding, fluorescence polarization | inhibition, %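 (tested at about 20 µM)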 | 97,000 tested, 0.13% active | AID 693; in the data active = inhibition above about 34%, passing the limit was not always enough
CYP2C19 inh = human CYP2C19 inhibition. 96,000 tested, 21% active. inhibition, % at 5 µM. CYP2C19 Supersomes, luciferin-H EGE luminescence, 30 min. AID 778;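 active = CYP2C19 inhibition above a set limit at 5 µM in the primary screen, cut at about 50% in these data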
PLK1 kinase inh = PLK1 (human) kinase inhibition; P53350; recombinant PLK1 kinase, TR-FRET peptide phosphorylation; inhibition, % at 10 µM; 97,000 tested, 0.53% active;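 active = inhibition of 50% or more in the single-concentration screen; inactive = inhibition below 50%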
CYP2C9 activ = CYP2C9 (human) activation; 96,000 tested, 1.4% active; P11712; recombinant CYP2C9, luciferin-H conversion, luminescence; active compounds read high; factor 1 = untreated enzyme, 0 = blocked; activation factor at 5 µM;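 active = activation factor of 2 or more for CYP2C9 at a 5 µM dose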
Hits are given with their value; - = inactive; . = no result shown.

SMILES	CYP2C19 activ	CYP2C9 inhib	Plk1 PBD FP	CYP2C19 inh	PLK1 kinase inh	CYP2C9 activ
CCOC(=O)c1c(C=O)c(C)n(Cc2ccccc2Cl)c1C	-	94	-	98	-	-
CC(C)(C)NC(=O)NC(=O)COC(=O)C1=COCCO1	-	-	-	-	-	-
C=CCn1c(=S)[nH]c2sc3c(c2c1=O)CCC3	.	.	-	.	-	.
Cc1cc(C)c(NC(=O)/C(=C/c2ccco2)c2ccccc2)c(C)c1	-	68	-	77	-	-
CC(C)(C)NS(=O)(=O)c1ccc(NS(=O)(=O)c2ccc(F)cc2)cc1	-	92.9	-	-	-	-
Cc1ccc(-c2nn(-c3ccccc3)cc2CN(Cc2ccccc2)C(=O)c2ccco2)o1	-	70	-	-	-	-
CCC(Sc1ncccc1C(=O)OCCN1CCCC1=O)C(=O)NCc1ccco1 (stereo not given)	-	-	-	-	-	-
CCC(C)Sc1nc(O)c(Cc2ccccc2)c(=O)[nH]1 (stereo not given)	-	-	-	-	-	-
CCOC(=O)c1c(NC(=O)CSc2nnc(Cc3ccccc3)o2)sc(C)c1C	.	.	-	.	-	.
O=C1CC(c2ccccc2)CC(O)=C1C=NCc1ccccc1 (stereo not given)	-	-	-	-	-	-
CCOC(=O)/C(C#N)=c1/s/c(=C2\C=Cc3ccccc3N2CC)c(=O)n1CC	-	-	-	57.5	-	-
CC(=O)c1c(C(C)=O)c(C)n(NC(=O)c2ccccc2O)c1C	-	86	-	-	-	-
COc1ccc(CCNC(C)=O)cc1	-	-	-	-	-	-
COc1ccc(CCN(Cc2cc3cc(C)c(C)cc3nc2Cl)C(=O)C2CC2)cc1	-	-	-	-	-	-
CC1CCC(NC(=O)C2CCN(C(=O)NC3CCCCC3)CC2)CC1 (stereo not given)	-	-	-	-	-	-
Cn1c(C(=O)OCC(=O)NCCc2ccccc2)cc2sccc21	-	69.4	-	-	-	-
CCCn1c(=O)[nH]c(=O)c2c1nc(-c1ccccc1)n2CCN1CCOCC1	-	-	-	-	-	-
S=c1[nH]nc(C2CCCCC2)n1/N=C/c1cccs1	-	-	-	-	-	-
CC(C)c1ccc(-c2nnn(Cc3nc4ccccc4s3)n2)cc1	-	51	-	-	-	-
Cc1ccccc1CS(=O)(=O)c1snnc1C	-	-	-	55	-	-
Cc1ccc(C(=O)NCc2ccco2)cc1S(=O)(=O)N1CCCCC1	-	-	-	-	-	-
CCNC(=O)CN(c1ccc(C)cc1)S(=O)(=O)c1ccccc1	-	-	-	-	-	-
CCOC(=O)Cn1c(=O)oc2cc(S(=O)(=O)N3CCc4ccccc43)ccc21	-	74	-	67	-	-
COc1ccc(-c2oc(NC(C)=O)c(C#N)c2-c2ccc(OC)cc2)cc1	-	72	-	57	-	-
Cc1noc(NS(=O)(=O)c2ccc(NC(=O)CSc3nc4c(cc3C#N)CCCC4)cc2)c1C	-	-	-	-	-	-
SMILES	CYP2C19 activ	CYP2C9 inhib	Plk1 PBD FP	CYP2C19 inh	PLK1 kinase inh	CYP2C9 activ
O=c1ccn(-c2cccc(C(F)(F)F)c2)nc1-c1ccn(-c2ccccc2F)n1	-	69.3	-	-	-	-
O=C(CCc1nc(-c2ccccc2F)no1)NCCc1ccccc1Cl	-	56.3	-	80.5	-	-
CC1(C)Cc2nc3sc4c(N(CCO)CCO)ncnc4c3cc2CO1	-	-	-	-	-	-
Cc1ccc(-n2c(Cc3cccn3C)nnc2SCC(=O)Nc2ccc3c(c2)OCO3)cc1	-	56	-	-	-	-
CCCCCC(=O)N1CC2(C)CN(C(=O)CCCCC)CC(C)(C1)C2=O	-	-	-	-	-	-
Cc1ccc(NC(=O)c2c(C(F)(F)F)nn(C)c2SCc2cccc(C(F)(F)F)c2)cc1C	-	92	-	-	-	-
CCCC(O)(CCN1CCOCC1)c1ccc(Br)cc1 (stereo not given)	-	-	-	-	-	-
CCOC(=O)N1CCN(/C=C(\C#N)c2nc3ccccc3s2)CC1	-	71	-	80	-	-
COCON1C(=O)CN(C(C)=O)C1c1ccc(Cl)cc1Cl (stereo not given)	-	-	-	-	-	-
CC1(C)CC2CC(C)(CN2C(=O)c2cc(-c3ccccc3O)on2)C1 (stereo not given)	-	73	-	54	-	-
Cc1ccc(SC(C)C(=O)N2CCCC2)cc1 (stereo not given)	-	-	-	76	-	-
Cn1c(=O)c2c(SCC(=O)NCc3ccco3)nc(CC(C)(C)C)nc2n(C)c1=O	-	51.6	-	59.4	-	-
C=CCc1cccc2cc(C(=O)N(C)C)c(=O)oc12	-	-	-	-	-	3
Cc1cc(C)nc(SCC(=O)Nc2ccc(Br)cn2)n1	-	-	-	81.2	-	-
O=C(C1CCCCC1)N1CCCC(c2nc3c(nnn3Cc3ccccc3)c(=O)[nH]2)C1 (stereo not given)	-	-	-	-	-	-
CCNC(=O)CN(c1ccc(CC)cc1)S(C)(=O)=O	-	-	-	-	-	-
CCCCSC1=C(C#N)C(c2ccccc2C)CC(=O)N1 (stereo not given)	-	-	-	-	-	-
Cc1ccc(C(CC(=O)O)C2CCOC(C)(C)C2)cc1 (stereo not given)	-	-	-	-	-	-
CN(C)c1ccc(NC(=O)CN2CCC(N3CCCCC3)CC2)cc1	-	-	-	-	-	-
O=C(Cn1nc(-c2ccc(Cl)cc2)c2ccccc2c1=O)Nc1cccnc1	-	59.2	-	-	-	-
COc1ccc(Cc2nnc3c4cnn(C)c4ncn23)cc1	-	-	-	-	-	-
CCC(=O)Nc1ccc(NC(=O)c2ccc3c(c2)OCO3)cc1	-	-	-	-	-	-
O=C1OCCC1Sc1nc2ccccc2[nH]1 (stereo not given)	-	-	.	-	.	-
COc1cc(OC)cc(-c2nc3ccccc3c(=O)o2)c1	.	.	-	.	-	.
CC1=CC(C)(C(Cl)Cl)C(C)=CC1=O (stereo not given)	.	.	-	.	-	.
c1ccc2c(Nc3nnc(-c4ccncc4)s3)cccc2c1	-	90	-	96	-	-
COC(=O)C1=CN(C(C)C)C=C(C(=O)OC)C1c1cc2c(cc1Br)OCO2	-	-	-	60	-	-
COc1ccc(-c2cc(C(=O)NCc3cccnc3)no2)cc1	-	58	-	-	-	-
Cc1n[nH]c(C)c1N=Nc1cc(Cl)ccc1Cl	-	-	-	-	53.7	-
CCC(C)Cn1c(C(C)O)nc2ccccc21 (stereo not given)	-	-	-	-	-	-
